# Compound activity deposited in PubChem by National Center for Advancing Translational Sciences (NCATS).
# AmpC nodet inh: blocks E. coli AmpC beta-lactamase in absence of detergent | P00811 | AmpC nitrocefin hydrolysis, absorbance 480 nm, no detergent | Potency, µM (highest dose often 28.7 µM) | 71,000 compounds, 1.8% hits | AID 585
# Target sequence (P00811 whole entry, looked up): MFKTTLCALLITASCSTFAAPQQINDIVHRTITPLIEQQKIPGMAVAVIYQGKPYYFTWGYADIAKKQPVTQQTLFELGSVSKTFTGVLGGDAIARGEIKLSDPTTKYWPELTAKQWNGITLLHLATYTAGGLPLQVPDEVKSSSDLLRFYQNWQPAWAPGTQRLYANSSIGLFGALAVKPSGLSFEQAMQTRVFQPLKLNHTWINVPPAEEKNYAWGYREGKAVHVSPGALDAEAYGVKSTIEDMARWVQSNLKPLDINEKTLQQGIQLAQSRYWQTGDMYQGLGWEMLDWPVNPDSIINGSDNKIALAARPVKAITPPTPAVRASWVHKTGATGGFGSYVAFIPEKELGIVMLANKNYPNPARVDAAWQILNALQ
#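 AmpC, 20 mM phosphate pH 7.0; 15 min cpd preinc, RT; start with nitrocefin (800 uM stock); A480 kinetic read, 20 s intervals, 4 min. No-enzyme wells = negative control.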
# LT uptake inh: inhibitors of anthrax lethal toxin internalization | Cells, anthrax lethal toxin internalization, FRET ratio (460/530) | Potency, µM (titrated, usually from 40 µM), usual class: inhibitors | 70,000 compounds, 0.67% hits; further: nearly all actives have a fitted effect of over 50% in size
# AmpC inh det: AmpC beta-lactamase inhibition, detergent assay; Potency, µM (doses to about 28.7 µM); purified AmpC, nitrocefin hydrolysis with detergent; P00811; 71,000 compounds, 0.09% hits; active means well fitted curve in the direction sought with a large enough effect; inconclusive means small, poorly fitted or top-dose-only effect
#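 E. coli AmpC (5.3 nM) in 20 mM phosphate pH 7.0 with 0.01% Triton X-100, preincubated 15 min RT with compound; nitrocefin (2 uL of 800 uM stock) hydrolysis followed by 480 nm absorbance every 20 s over 4 min.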
# SmPrx2 inh: blocks S. mansoni peroxiredoxin 2 enzymatic activity; Potency, µM; S. mansoni Prx2 activity coupled to TGR/GSH (TGR is thioredoxin glutathione reductase), NADPH fluorescence loss, qHTS; 65,000 compounds, 0.07% hits
#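 Coupled assay in which S. mansoni TGR passes NADPH reducing equivalents via glutathione to Prx2, which reduces H2O2. Compounds were preincubated 15 min at room temperature with 25 nM TGR/50 nM Prx2 mix. Kinetic NADPH fluorescence loss (ex 365/em 450 nm) was monitored.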
# Numbers stand for hits; . = inactive; ? = inconclusive; / = not tested or not shown; ! = repeats disagree; [ ] = another dose, or the depositor's remark. Compounds with a hit are over-represented: about 2.4% of the library has one in this group of screens. Unless noted, the call rests on the fitted dose curve.
SMILES,AmpC nodet inh,LT uptake inh,AmpC inh det,SmPrx2 inh
CCOC(=O)N1CCC(NC(=O)CN2C(=O)CCSc3ccccc32)CC1,3.98µM[single pt active],.,.,.
CCc1ccc(NC2=NCC(=O)N2Cc2ccc3c(c2)OCO3)cc1,.,10µM,.,.
CCCCCCCCCCCCCCC1CO1 (stereo not given),.,.,.,/
Oc1ccc(Cl)cc1Sc1cc(Cl)ccc1O,.[5.75 µM],5.01µM!,.[5.75 µM],.
COc1ccc(Oc2ncc3nc(CCc4ccccc4)c(=O)n(C[C@H]4CCCO4)c3n2)cc1,.,?,.,.
COc1ccc(CCNc2nc(N3CCCCC3)nc(N3CCCCC3)n2)cc1OC,.,6.31µM,.,.
O=C1c2ccccc2C(O)N1Cc1ccc2c(c1)OCO2 (stereo not given),3.98µM[single pt active],.,.,.
COc1ccc(/C=N\NC(=O)O)cc1,.[5.75 µM],.[8 µM],.[5.75 µM],.
Cc1cccn2c(=O)c3cc(C(=O)N4CCc5ccccc54)n(C)c3nc12,.,?,.,.
CC1=C/C(=C(/c2ccc(O)c(C)c2)c2ccccc2C(=O)O)C=CC1=O,.[5.75 µM],.[8 µM],.[5.75 µM],.
Cc1nn(-c2ccccc2)c(Cl)c1C(=O)N1CCN(c2ncnc3c2cnn3-c2ccccc2)CC1,.,6.3µM,.,.
CCOC(=O)c1cc2c(=O)n(C)c3ccccc3c2s1,.,.,.,.
CCc1ccc(C2CC(=O)N3CN(c4ccccc4)CSC3=C2C#N)cc1 (stereo not given),20µM[single pt active],.,.,.
c1ccc(Cn2nnnc2C(c2ccccc2)N2CCN(c3nc4ccccc4s3)CC2)cc1 (stereo not given),.,.,.,.
CC(C)C[C@H](N)c1nnc(S(=O)(=O)Cc2ccc(F)cc2)o1,2.51µM,?,2.51µM,.
O=C(CCCC1=NS(=O)(=O)c2ccccc2N1)N1CCN(c2ccc(Cl)cc2)CC1,4µM[single pt active],?,.,.
C/C(=N\[N+](C)(C)C)c1ccc(C)c(C)c1,.[5.75 µM],.[8 µM],.[5.75 µM],.
C[C@@]12CCC[C@](C)(C(=O)O)[C@@H]1CCc1ccc(O)cc12,.,?,.,.
O=C(CCCOc1ccccc1)Nc1nnc(C2CCCO2)s1 (stereo not given),10µM[single pt active],.,.,.
CCOc1ccc(-n2c(Cc3cc(=O)[nH]c(=O)[nH]3)nnc2SCc2cccnc2)cc1,4µM[single pt active],.,.,.
COc1ccc(N2CSC3=C(C#N)C(c4cccs4)CC(=O)N3C2)cc1 (stereo not given),.,?,.,.
C[C@H](Cc1ccc(O)c(O)c1)[C@@H](C)Cc1ccc(O)c(O)c1,.,15.8µM!,.,.
COc1ccc(S(=O)(=O)N2CCN(C)CC2)c2ccccc12,3.98µM[single pt active],.,.,.
CC(C)(N)C(=O)N[C@@H]1C(=O)N2[C@@H]1SC(C)(C)[C@H]2C(=O)O,0.501µM,.[8 µM],1.26µM,.
O=C(Nc1ccc2nc(C3CC3)n(Cc3ccc(F)cc3)c(=O)c2c1)c1ccco1,.,.,.,.
SMILES,AmpC nodet inh,LT uptake inh,AmpC inh det,SmPrx2 inh
CC(C)c1ccc(Cn2ccc3c4c(N)nc(NC5CC5)nc4ccc32)cc1,.,25µM,.,.
CNCCCCOc1ccccc1Cc1ccccc1,.,32µM,.,.
Cc1ccc2cc(C#N)c(SCC(=O)NCc3ccco3)nc2c1,.,.,.,.
O=C1c2ccccc2C(Nc2cccnc2)N1Cc1ccc2c(c1)OCO2 (stereo not given),3.16µM[single pt active],.,.,.
CC(C)n1cc2c3c(cccc31)[C@@H]1C[C@H](C(=O)O[C@@H](C)[C@H](C)O)CN(C)[C@H]1C2,.,?,.,.
CCCN1C(=O)c2cc(C(=O)NC3CCCC3)ccc2C1O (stereo not given),4µM[single pt active],.,.,.
Cc1ccccc1NC(=O)CSc1nc(N)c(C#N)c(-c2cccs2)c1C#N,10µM,.,.,.
CN(C)S(=O)(=O)c1ccc(Oc2ccccc2)cc1,.,/,.,.
Clc1cccc(-c2nc(-c3ccccn3)no2)c1,.,.,.,.
Nc1ccn([C@H]2CC[C@H](CO)O2)c(=O)n1,.,.,.,.
O=C(C1CCC(CNc2c(N3CCCCC3)c(=O)c2=O)CC1)N1CCCCC1 (stereo not given),4µM[single pt active],.,.,.
N#Cc1nc(-c2cccc3ccccc23)oc1NCCN1CCOCC1,.,?,.,.
CCCCC(c1nnnn1Cc1ccco1)N1CCN(c2nc3ccccc3s2)CC1 (stereo not given),.,10µM,.,.
COc1ncc2nc(-c3ccccc3)c(=O)n(CCC#N)c2n1,.,.,.,.
CCn1c(=O)c2cc(C(=O)N3CCCC3)sc2c2ccccc21,4µM[single pt active],.,.,.
N#Cc1ccccc1-c1ccc2ncnc(N3CCNCC3)c2c1,.,.,.,.
Cc1ccc(Cn2ccc(NC(=O)c3cc(-c4ccccc4)on3)n2)cc1,?,.,.,.
Cc1cc(=O)oc2cc(OCC#N)ccc12,3.98µM[single pt active],.,.,.
CCOC(=O)N1CCC(NC(=O)c2ccc(CS(=O)(=O)c3ccccc3C)o2)CC1,4µM[single pt active],.,.,.
CCC(=O)Nc1c2c(nn1-c1cccc(Cl)c1)CSC2,4µM[single pt active],.,.,.
CCC1CCCN1Cn1cnc2c([nH]c3ccc(OC)cc32)c1=O (stereo not given),.,.,.,.
O=c1[nH]c2c(s1)C(c1ccccc1)C1C3CCC(C3)C1S2 (stereo not given),1.6µM,?,.,.
CC(O)COC(C)(C)C (stereo not given),.,.,.,/
C[C@@H]1O[C@@H](O[C@H]2C[C@@H](O)[C@]3(CO)[C@@H]4[C@@H](O)C[C@]5(C)[C@H](C6=CC(=O)OC6)CC[C@@]5(O)[C@H]4CC[C@@]3(O)C2)[C@H](O)[C@H](O)[C@@H]1O,.,?,.,.
CCOc1ccc(N(CC(=O)Nc2ccc(C)cc2)S(=O)(=O)c2c(C)noc2C)cc1,.,?,.,.
SMILES,AmpC nodet inh,LT uptake inh,AmpC inh det,SmPrx2 inh
COc1ccc(N(CC(=O)N2CC=C(c3ccccc3)CC2)S(=O)(=O)c2c(C)noc2C)cc1,4µM[single pt active],?,.,.
Cc1ccc2oc(=O)c3cc(C(=O)N4CCN(C(=O)c5ccco5)CC4)sc3c2c1,.,.,.,.
CCOc1ccc2ccccc2c1C(=O)N[C@@H]1C(=O)N2[C@@H]1SC(C)(C)[C@@H]2C(=O)O,0.0316µM,.[3.58 µM],0.0501µM,.
O=C1CC(c2ccc(S(=O)(=O)NCc3ccccc3)cc2)CN1 (stereo not given),4µM[single pt active],.,.,.
CCCCN(CCCC)CCn1cnc2c([nH]c3ccc(OC)cc32)c1=O,4µM[single pt active],.,.,.
CN1CCN(c2nc3c(c(=O)n(C)c(=O)n3C)n2C)CC1,.[5.75 µM],.[8 µM],.[5.75 µM],.
C=CCOCC/C=C1/c2ccccc2C(OC)C1C (stereo not given),/,.[8 µM],/,/
COc1ccc(-c2nc3cnc(N4CCNCC4)nc3n(C3CC3)c2=O)cc1,.,?,.,.
CCn1cnc2c(Nc3cccc(Cl)c3)nc(N[C@@H]3CCCC[C@H]3N)nc21,.,.,.,.
